According to paper PMC5869772, “Quantitative profiling of BATF family proteins/JUNB/IRF hetero-trimers using Spec-seq”:

Legend:
Assay in all cases: Spec-seq (EMSA and sequencing of bound and unbound bands); 100 nM BATFx-JUNB, 1 uM dsDNA library, 50 mM K acetate, 20 mM Tris-acetate, 10 mM Mg acetate, 100 ug/ml BSA, pH 7.9, 10% glycerol, 30 min on ice; native 9% PAGE at 4 C; low values mean tight binding
Settings in all cases: protein: recombinant;recombinant; tags: N-terminal mCherry-TEV, cleaved off;C-terminal 6His; copies: 1;1; dsDNA, one strand shown
BATF;JUNB = biological target: T1, BATF;JUNB (human;human, UniProt Q16520;P17275 1-125;148-347, |)
T1 sequence 1: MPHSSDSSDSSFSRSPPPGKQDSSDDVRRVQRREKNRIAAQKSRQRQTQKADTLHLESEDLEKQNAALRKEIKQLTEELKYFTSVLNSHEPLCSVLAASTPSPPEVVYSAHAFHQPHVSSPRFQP
T1 sequence 2: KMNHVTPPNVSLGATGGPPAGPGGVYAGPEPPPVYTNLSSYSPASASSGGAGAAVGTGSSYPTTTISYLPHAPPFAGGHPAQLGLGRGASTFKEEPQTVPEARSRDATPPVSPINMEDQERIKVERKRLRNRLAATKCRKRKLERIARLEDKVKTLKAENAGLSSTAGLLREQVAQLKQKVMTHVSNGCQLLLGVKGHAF
Procedure, shortened: (§1)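 The protein, at 100 nM, was incubated with 1 μM double-stranded degenerate DNA library for 30 min on ice in NEB Cutsmart buffer with 10% glycerol, then resolved by native 9% PAGE at 4 °C. Excised bound and unbound bands were PCR-barcoded and Illumina-sequenced, and each sequence's relative binding energy in kT is −ln of its bound/unbound read-count ratio.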

BATF2 (bZIP);JUNB = biological target: T2, BATF2 (bZIP);JUNB (human;human, UniProt Q8N1L9;P17275 1-142;148-347, |)
T2 sequence 1: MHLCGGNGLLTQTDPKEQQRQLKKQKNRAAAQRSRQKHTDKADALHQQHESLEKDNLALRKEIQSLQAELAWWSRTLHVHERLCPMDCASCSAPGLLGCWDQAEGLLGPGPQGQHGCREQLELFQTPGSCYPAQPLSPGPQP
T2 sequence 2: T1 sequence 2
Procedure, shortened: as §1

BATF3;JUNB = biological target: T3, BATF3;JUNB (human;human, UniProt Q9NR55;P17275 1-127;148-347, |)
T3 sequence 1: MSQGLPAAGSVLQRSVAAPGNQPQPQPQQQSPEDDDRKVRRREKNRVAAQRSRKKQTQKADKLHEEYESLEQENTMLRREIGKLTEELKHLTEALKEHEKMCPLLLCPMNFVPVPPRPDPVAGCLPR
T3 sequence 2: T1 sequence 2
Procedure, shortened: as §1

Sequence	binding signal (BATF;JUNB) [kT]	binding signal (BATF2 (bZIP);JUNB) [kT]	binding signal (BATF3;JUNB) [kT]
GATAGTCTCATTTTCACCCCGTGAAACCGAGTCATTGTTCCATTACAGTATCTGT	-0.617	0.173	-0.192
GATAGTCTCATTTTCACCCCGTGAAACTGGGTCATTGTTCCATTACAGTATCTGT	0.364	0.724	0.562
GATAGTCTCATTTTCACCCCGTGAAATGAGTCCATTGTTCCATTACAGTATCTGT	0.0398	1.1	0.51
GATAGTCTCATTTTCACCCCGTGAAATAACTCATTTGTTCCATTACAGTATCTGT	-0.0626	0.612	0.332
GATAGTCTCATTTTCACCCCGTGAAACGGAGTCATTGTTCCATTACAGTATCTGT	-0.207	0.313	0.06
GATAGTCTCATTTTCACCCCGTGAAATGAATCATTTGTTCCATTACAGTATCTGT	-0.738	-0.323	-0.732
GATAGTCTCATTTTCACCCCGTGAAAGTAAGTCATTGTTCCATTACAGTATCTGT	-0.0818	0.203	-0.041
GATAGTCTCATTTTCACCCCGTGAAAGGACTCATTTGTTCCATTACAGTATCTGT	0.219	0.9	0.665
GATAGTCTCATTTTCACCCCGTGAAATGACTTCATTGTTCCATTACAGTATCTGT	-0.183	0.172	-0.643
GATAGTCTCATTTTCACCCCGTGAAATGACCCAATTGTTCCATTACAGTATCTGT	0.427	0.768	0.601
GATAGTCTCATTTTCACCCCGTGAAATGACGCATTTGTTCCATTACAGTATCTGT	-0.475	0.109	-0.479
GATAGTCTCATTTTCACCCCGTGAAATGGGTCATTTGTTCCATTACAGTATCTGT	0.293	0.704	0.458
GATAGTCTCATTTTCACCCCGTGAAAATCAGTCATTGTTCCATTACAGTATCTGT	-0.547	0.0501	-0.272
GATAGTCTCATTTTCACCCCGTGAAATGCGTCATTTGTTCCATTACAGTATCTGT	-0.941	-0.434	-1.03
GATAGTCTCATTTTCACCCCGTGAAATGACTAATTTGTTCCATTACAGTATCTGT	-0.506	0.0427	-0.424
GATAGTCTCATTTTCACCCCGTGAAATGAGTTACTTGTTCCATTACAGTATCTGT	0.198	0.967	0.809
GATAGTCTCATTTTCACCCCGTGAAATGAGTCTTTTGTTCCATTACAGTATCTGT	0.0504	1.04	0.768
GATAGTCTCATTTTCACCCCGTGAAAAGAGTCATTTGTTCCATTACAGTATCTGT	-0.155	0.416	0.137
GATAGTCTCATTTTCACCCCGTGAAATGACTCGATTGTTCCATTACAGTATCTGT	-0.328	0.519	0.109
GATAGTCTCATTTTCACCCCGTGAAATTAAGTCATTGTTCCATTACAGTATCTGT	-0.398	-0.048	-0.719
GATAGTCTCATTTTCACCCCGTGAAATGAGCCAATTGTTCCATTACAGTATCTGT	0.591	1.4	0.829
GATAGTCTCATTTTCACCCCGTGAAACTAAGTCATTGTTCCATTACAGTATCTGT	-0.15	0.261	-0.118
GATAGTCTCATTTTCACCCCGTGAAATGTGTCATTTGTTCCATTACAGTATCTGT	-0.52	-0.022	-0.44

Sequence	binding signal (BATF;JUNB) [kT]	binding signal (BATF2 (bZIP);JUNB) [kT]	binding signal (BATF3;JUNB) [kT]
GATAGTCTCATTTTCACCCCGTGAAACGAGTCATTTGTTCCATTACAGTATCTGT	-0.477	0.283	-0.111
GATAGTCTCATTTTCACCCCGTGAAACAGAGTCATTGTTCCATTACAGTATCTGT	-0.149	0.309	-0.0855
GATAGTCTCATTTTCACCCCGTGAAATTCAGTCATTGTTCCATTACAGTATCTGT	-0.317	0.285	-0.0636
GATAGTCTCATTTTCACCCCGTGAAATGACGCACTTGTTCCATTACAGTATCTGT	-0.31	0.227	-0.203
GATAGTCTCATTTTCACCCCGTGAAATGAGTGAATTGTTCCATTACAGTATCTGT	0.0809	0.83	0.58
GATAGTCTCATTTTCACCCCGTGAAATGACGCCATTGTTCCATTACAGTATCTGT	-0.429	0.257	-0.802
GATAGTCTCATTTTCACCCCGTGAAATTACGTCATTGTTCCATTACAGTATCTGT	-0.943	-1.14	-1.82
GATAGTCTCATTTTCACCCCGTGAAATGAGTCTGTTGTTCCATTACAGTATCTGT	0.124	1.09	0.723
GATAGTCTCATTTTCACCCCGTGAAATGAGTCCGTTGTTCCATTACAGTATCTGT	0.231	1.26	1.04
GATAGTCTCATTTTCACCCCGTGAAATGAGACAGTTGTTCCATTACAGTATCTGT	0.654	1.32	1.06
GATAGTCTCATTTTCACCCCGTGAAATGAGCCATTTGTTCCATTACAGTATCTGT	0.392	1.26	0.914
GATAGTCTCATTTTCACCCCGTGAAATGAGTCCTTTGTTCCATTACAGTATCTGT	0.17	1.09	0.708
GATAGTCTCATTTTCACCCCGTGAAATGACGTAATTGTTCCATTACAGTATCTGT	-0.759	-0.891	-1.44
GATAGTCTCATTTTCACCCCGTGAAATGAGACAATTGTTCCATTACAGTATCTGT	0.693	1.52	0.853
GATAGTCTCATTTTCACCCCGTGAAACTGCGTCATTGTTCCATTACAGTATCTGT	-0.647	-0.164	-0.774
GATAGTCTCATTTTCACCCCGTGAAATGACTGATTTGTTCCATTACAGTATCTGT	-0.224	0.321	0.106
GATAGTCTCATTTTCACCCCGTGAAAGAGAGTCATTGTTCCATTACAGTATCTGT	-0.0937	0.318	0.155
GATAGTCTCATTTTCACCCCGTGAAACTGTGTCATTGTTCCATTACAGTATCTGT	-0.318	0.116	-0.22
GATAGTCTCATTTTCACCCCGTGAAATGACTCTGTTGTTCCATTACAGTATCTGT	-0.0517	0.667	0.481
GATAGTCTCATTTTCACCCCGTGAAAATGCGTCATTGTTCCATTACAGTATCTGT	-1.01	-0.552	-1.11
GATAGTCTCATTTTCACCCCGTGAAATGAGTCTATTGTTCCATTACAGTATCTGT	-0.119	1.33	0.647
GATAGTCTCATTTTCACCCCGTGAAATGACTGAGTTGTTCCATTACAGTATCTGT	-0.132	0.387	0.26
